Experimental findings from the supplement of paper PMC10849652 are described below.

The structures appear in SMILES notation. Targets with a hit are over-represented here; the source holds about 7,900 in all. About 0.6% of all pairs of compound and target were hits.

Chain of YIPF6 (Q96EC8 whole entry, looked up): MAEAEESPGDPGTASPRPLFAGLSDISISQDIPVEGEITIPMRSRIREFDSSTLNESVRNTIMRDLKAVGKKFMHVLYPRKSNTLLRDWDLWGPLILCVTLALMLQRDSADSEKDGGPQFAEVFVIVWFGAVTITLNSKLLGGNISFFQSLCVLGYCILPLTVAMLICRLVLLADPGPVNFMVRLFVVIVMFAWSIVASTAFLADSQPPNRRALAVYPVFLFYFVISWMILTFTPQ

The assay deals with YIPF6 (UniProt Q96EC8). As to the kind of experiment: log2 fold change, soluble protein after heating vs DMSO (PISA); higher = thermal stabilisation; K562 cells, 10 uM, 30 min; active = over 0.2 and 3.5 SD of the protein, either way, in both replicates (recomputed). The essentials:
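K562 cells at 2×10^6 cells/mL were exposed to 10 μM compound for 30 min, then aliquots were heated for 3 min across 48°C-58°C, pooled, and extracted in PBS containing 0.5% NP-40 at 4°C. The supernatant after 21,000xg for 90 min was taken as soluble protein and measured by TMTpro 16plex LC-MS/MS with channel sums equalised. Thermal stability is reported relative to control samples, with values from duplicates. Fold changes are given on a log2 scale.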
For `NC(=O)c1cnc(N[C@@H]2CCCC[C@@H]2N)nc1Nc1cccc(-n2nccn2)c1`, the log2 fold change was -0.088 (inactive).
`CC(C)N(C[C@H]1O[C@@H](n2cnc3c(N)ncnc32)[C@H](O)[C@@H]1O)[C@H]1C[C@@H](CCc2nc3cc(C(C)(C)C)ccc3[nH]2)C1` [pinometostat]: the log2 fold change was 0.023 (inactive).
In the case of `C[C@@H](Oc1cc(-c2cnn(C3CCNCC3)c2)cnc1N)c1c(Cl)ccc(F)c1Cl` [crizotinib], the log2 fold change was -0.081 (inactive).
Consider `O=C1NC(=NCc2cccs2)S/C1=C\c1ccc2ncccc2c1`, for which the log2 fold change is 0.042 (inactive).
For `Cc1cn(-c2cc(NC(=O)c3ccc(C)c(Nc4nccc(-c5cccnc5)n4)c3)cc(C(F)(F)F)c2)cn1` [nilotinib] the value was 0.063 (inactive); for `Cc1cccc(-c2[nH]c(C(C)(C)C)nc2-c2ccc3nccnc3c2)n1`, 0.047 (inactive); for `CN1CCc2c(c3ccccc3n2Cc2ccc(C(=O)NO)cc2)C1` [Tubastatin A], -0.01 (inactive).
For `CC[C@@H]1C(=O)N(C)c2cnc(Nc3ccc(C(=O)NC4CCN(C)CC4)cc3OC)nc2N1C1CCCC1` the value was -0.001 (inactive).
For `CNC(=O)c1ccc(Nc2ncc(C(F)(F)F)c(NCc3nccnc3N(C)S(C)(=O)=O)n2)cc1` [defactinib], the log2 fold change is -0.041 (inactive).
For `CN1CCC(CNc2ccc3ncc(-c4cccc(OC(F)(F)F)c4)n3n2)CC1` the value was 0.155 (inactive).
For `NC1(Cc2ccc(Cl)cc2)CCN(c2ncnc3[nH]ccc23)CC1`, the log2 fold change was -0.015 (inactive).
For `Cn1cncc1[C@@](N)(c1ccc(Cl)cc1)c1ccc2c(c1)c(-c1cccc(Cl)c1)cc(=O)n2C` [tipifarnib] the value was -0.035 (inactive).
In the case of `Cc1cc(Nc2cc(N3CCN(C)CC3)nc(Sc3ccc(NC(=O)C4CC4)cc3)n2)n[nH]1` [tozasertib] it was -0.066 (inactive); in that of `O=C(Nc1cccc(Nc2ncc(Br)c(NCCc3cnc[nH]3)n2)c1)N1CCCC1`, -0.013 (inactive); in that of `c1cc(OCCN2CCCCC2)cc(-c2n[nH]c3ccc(-c4nnc[nH]4)cc23)c1`, 0.036 (inactive).
In the case of `O=C1c2ccccc2-c2n[nH]c3cccc1c23` it was -0.018 (inactive); in that of `CC(=O)c1cnc2ccc(-c3cc(Cl)c(O)c(Cl)c3)nc2c1N[C@H]1CC[C@H](CN(C)C)CC1`, 0.008 (inactive).
For the molecule `O=C(Nc1nc2ccccc2n1CCN1CCOCC1)c1cccc([N+](=O)[O-])c1` [IRAK-1-4 Inhibitor I], the log2 fold change was 0.029 (inactive).
